BLM inh: Bloom syndrome helicase (human) inhibition. Potency, µM (doses to about 56.1 µM), hits mostly inhibitors. recombinant BLM DNA unwinding, fluorescence dequenching. 0.2% of 350,000 active. P54132; further: nearly all actives have a fitted effect of over 35% in size
LMNA splice mod: modulators of lamin A splicing. HeLa LMNA splicing GFP/RFP minigene ratio, 48 h. Potency, µM (highest dose often 46.1 µM), most hits filed as inhibitors. 0.01% of 200,000 active; active means well fitted inhibition curve with a large enough effect in the signal ratio, with a control signal flat, not every such curve was filed as active; inconclusive means small, poorly fitted or top-dose-only effect, or effect the other way, or a change in a side signal; the % refers to the signal ratio
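S3 HeLa stable clones carrying a lamin A-EGFP splicing minigene plus DsRed2 were seeded at 600 cells/well in Opti-MEM with 2% FBS, pin-dosed and incubated 48 h at 37°C. Acumen cytometry (488 nm) gave the GFP/RFP total-intensity ratio.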
RECQ1 inh: blocks DNA unwinding by human RECQ1. P46063. 0.54% of 240,000 active. RECQ1 DNA unwinding, red fluorescence kinetic read. Potency, µM (top dose mostly 57.3 µM), most hits filed as inhibitors; further: nearly all actives have a fitted effect of over 30% in size
Target sequence (P46063 whole entry, looked up): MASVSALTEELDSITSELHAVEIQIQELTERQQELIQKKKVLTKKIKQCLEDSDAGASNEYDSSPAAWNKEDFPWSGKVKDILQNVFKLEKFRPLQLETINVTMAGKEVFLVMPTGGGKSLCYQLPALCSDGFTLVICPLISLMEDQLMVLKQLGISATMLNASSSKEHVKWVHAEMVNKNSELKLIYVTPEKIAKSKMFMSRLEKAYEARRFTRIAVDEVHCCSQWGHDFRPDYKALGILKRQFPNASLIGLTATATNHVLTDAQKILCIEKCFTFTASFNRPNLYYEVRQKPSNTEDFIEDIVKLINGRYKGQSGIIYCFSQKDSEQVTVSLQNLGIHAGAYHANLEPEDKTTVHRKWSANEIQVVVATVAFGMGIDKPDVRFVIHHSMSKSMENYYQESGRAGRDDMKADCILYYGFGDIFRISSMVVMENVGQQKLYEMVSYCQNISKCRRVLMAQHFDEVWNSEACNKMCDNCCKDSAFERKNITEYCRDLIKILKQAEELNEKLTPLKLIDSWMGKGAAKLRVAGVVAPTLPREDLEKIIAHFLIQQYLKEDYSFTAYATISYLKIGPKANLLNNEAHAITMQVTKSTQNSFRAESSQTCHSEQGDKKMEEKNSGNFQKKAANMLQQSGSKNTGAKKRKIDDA
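RECQ1T1 50 nM; forked duplex (20 bp + 30-nt ss tails) 200 nM, ATP 2 mM final; pH 8.0, 2 mM MgCl2, 2.5 ug/ml poly(dI-dC); 15 min compound preincubation; discontinuous kinetic read over 2 h at RT.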
APEX1 inh: inhibitors of human APE1 endonuclease; P27695; recombinant APE1, TAMRA/BHQ-2 abasic DNA cleavage fluorescence; Potency, µM (doses to about 65.8 µM), actives largely listed as inhibitors; 0.35% of 350,000 active; AID 2517; further: nearly all actives have a fitted effect of over 55% in size
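Kinetic fluorescence read (525 ex/598 em nm, three reads 60 s apart) of AP-site incision; signal = third minus first read. Enzyme 0.75 nM, dual-labelled THF duplex 50 nM, compound preincubation 15 min RT.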
TDP1 block: TDP1 (human) enzyme inhibition | recombinant TDP1, AlphaScreen DNA substrate cleavage | Potency, µM (top dose mostly 130 µM), hits mostly inhibitors | AID 485290 | 0.28% of 350,000 active; further: nearly all actives have a fitted effect of over 40% in size
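Steps: enzyme plus compound, 15 min RT; add biotin/phosphotyrosine-FITC oligonucleotide (15 nM final), react 5 min; add donor/acceptor beads (10 ug/ml final), 10 min; read AlphaScreen. Tdp1 at 1 nM final.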
KAT2A inh: blocks human GCN5L2 histone acetyltransferase | Q92830 | GCN5L2 HAT assay, ThioGlo1 CoA-SH fluorescence | Potency, µM (highest dose often 58.9 µM), most hits filed as inhibitors | 0.21% of 390,000 active | AID 504327
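Fluorescence readout, Ex340nm/Em540nm: ThioGlo1 (50uM final) reacts with free CoA thiol released as 20nM GCN5L2 acetylates H3(1-25) peptide (75uM) using acetyl-CoA (70uM). Compound and enzyme sat 15 min beforehand; 20 min room-temperature reaction.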
Hits are given with their value; – = inactive; ? = inconclusive; · = no result given; ! = not confirmed by another sample; [ ] = remark or other dose. In the library only some 0.9% were active in any assay of this set; here they are far more common. Unless noted, the call rests on the fitted dose curve; in most records, active means well fitted curve in the direction sought with a large enough effect; inconclusive means small, poorly fitted or top-dose-only effect, or another doubt; inactive means no such curve, though single readings can be large; an effect the other way counts as inactive or inconclusive.

SMILES	BLM inh	LMNA splice mod	RECQ1 inh	APEX1 inh	TDP1 block	KAT2A inh
COc1ccc(C2CC(=O)N3CN(C4CCCCC4)CSC3=C2C#N)cc1 (configuration not stated)	–	·	·	·	–	25µM
CCOc1cc(NC(=O)C2CC2)c(OCC)cc1NC(=O)c1cccc(F)c1	–	·	·	–	–[0.0935 µM]	–
CC(C)COC(=O)COc1cc(Cl)c(Cl)cc1Cl	·	·	–	–	50µM	–
CC1CCN(c2ccc(NC(=S)NC(=O)c3ccco3)cc2)CC1	–	–	–	–	–	22µM
C[C@H](C(=O)OCO/N=[N+](\[O-])N1CCCC1)c1cccc2ccccc12	–	·	–	–	–	·
CC(C)c1cc2c(s1)c1cnn(Cc3ccccc3F)c(=O)c1n2C	·	·	·	·	–	·
COc1ccc(-c2nc3cnc(Oc4cccc(Cl)c4)nc3n(CCC#N)c2=O)cc1	–	?	–	–	·	–
c1cc(CN2CCCNCCNCCCNCC2)ccc1CN1CCCNCCNCCCNCC1	?	·	–	–	–	–
COC(=O)c1c(-c2ccc(SC)cc2)sc2ccccc12	·	·	·	–	?	–
CCOC(=O)C1=C(O)/C(=C\c2ccc(CNC(=O)C(=O)Nc3ccccc3)o2)N=C1C	35µM	?	–	–	–	–
COc1ccccc1Nc1cc2ccccc2c(=O)[nH]1	·	·	·	·	–	·
CC(=O)N1CCOc2cc(S(=O)(=O)Nc3cc(C(F)(F)F)ccc3Cl)c(C)cc21	–	–	·	·	–	–
Cc1cccc(N2CCN(C(=O)CSCc3ccc(F)cc3)CC2)c1C	–	?	·	·	–	–
O=C1CCC/C(=N\NC(=O)c2ccc(CSc3cccc4cccnc34)cc2)C1	–	–	28µM	–	–	–
O=C(/C=C/c1ccc(OCCCF)cc1)NCc1ccc(Cl)cc1	–	–	?	–	–	3.5µM
COc1ccc2cc(C(=O)Nc3ccc(S(N)(=O)=O)cc3)sc(=O)c2c1OC	–	–	–	?	–	–
Cc1ccccc1NCC(=O)N/N=C\c1ccc2c(c1)OCO2	–	?	–	–	–	–
CC(C)c1ccc(S(=O)(=O)/N=C2/C=C(Sc3ncn[nH]3)C(=O)c3ccccc32)cc1	10µM	?	–	–	–	?
COCCN(C(=O)c1cc2c(s1)CCC2)c1c(N)n(CC(C)C)c(=O)[nH]c1=O	·	·	·	–	?	?
Cc1cc(-c2ccc(N=Nc3ccc4c(S(=O)(=O)O)cc(S(=O)(=O)O)c(N)c4c3O)c(C)c2)ccc1N=Nc1ccc2c(S(=O)(=O)O)cc(S(=O)(=O)O)c(N)c2c1O	11µM!	·	8.9µM	2.5µM	–	3.2µM
O=C(NC1CCS(=O)(=O)C1)c1ccc(Br)s1 (configuration not stated)	·	·	·	–	100µM	–
CC(=O)N1CCOc2cc(S(=O)(=O)Nc3cccc(C(F)(F)F)c3)c(Cl)cc21	–	–	·	–	11µM	–
O=C(O)CNC(=O)CC1S/C(=N/N=C2/NC(=O)CS2)NC1=O (configuration not stated)	–	·	–	?	40µM	–
N#Cc1c(-c2ccc(OCCOCCOCCNC(=O)CCCC[C@@H]3SC[C@@H]4NC(=O)N[C@@H]43)cc2)no[n+]1[O-]	·	·	·	–	·	·
NCc1ccccc1CC(=O)N[C@@H]1C(=O)N2C(C(=O)O)=C(CSc3nnnn3CC(=O)O)CS[C@@H]12	–	?	–	·	10µM	–
SMILES	BLM inh	LMNA splice mod	RECQ1 inh	APEX1 inh	TDP1 block	KAT2A inh
N#C/C(=C\c1ccc(-c2ccc(C(=O)O)cc2)o1)C(=O)NCC1CCCO1 (configuration not stated)	–	–	–	?	56µM	–
COC(=O)c1c(-c2ccc(OC)cc2)sc2ccccc12	·	·	·	–	20µM	–
O=c1oc2cc(O)ccc2c2oc3cc(O)ccc3c12	?	?	32µM	?	–	–
Cc1cccc(C)c1OCC(=O)N/N=C/c1ccc2c(c1)OCO2	–	?	–	–	–	13µM
COc1ccc2[nH]c(S(=O)Cc3ncc(C)c(OC)c3C)nc2n1 (configuration not stated)	–	·	·	·	·	?
CCCCCn1c(N)c(-c2nc3ccccc3o2)c2c([N+](=O)[O-])nn(C)c(=O)c21	16µM	–	–	–	–	–
COC(=O)[C@H](CC(C)C)NC(=O)c1ccc(NC[C@@H](N)CS)cc1-c1cccc2ccccc12	–	·	–	–	–	–
COc1ccc(/C=C2\CCc3ccccc3C2=O)cc1Cn1cccn1	–	–	–	–	–	18µM
COc1ccc(C2Nc3ccccc3C(=O)N2Cc2ccccc2)cc1COc1cccc(C(F)(F)F)c1 (configuration not stated)	·	·	·	·	–	·
O=C(NCc1cccnc1)c1ccc(NS(=O)(=O)c2ccc(F)cc2)cc1	–	·	·	–	–	–
Cc1ccc(C)n1-c1nc(=S)[nH][nH]1	–	–	–	–	–	18µM
CC(C)C[C@H](NC(=O)[C@H](CO)NC(=O)[C@@H]1CCCN1C(=O)[C@H](Cc1ccc(O)cc1)NC(=O)[C@H](CC(C)C)NC(=O)[C@H](CC(C)C)NC(=O)[C@@H]1CCCN1C(=O)[C@@H](NC(=O)[C@H](CO)NC(=O)[C@H](CO)NC(=O)[C@H](CO)NC(=O)[C@H](CO)NC(=O)[C@@H]1CCCN1C(=O)[C@@H](NC(=O)[C@@H](N)CO)C(C)C)[C@@H](C)O)C(=O)N[C@@H](C)C(=O)N[C@@H](CC(C)C)C(=O)N1CCC[C@H]1C(=O)N[C@@H](C)C(=O)N1CCC[C@H]1C(=O)O	–	·	–	–	–	–
COc1cc(OC)c2c(-c3ccccc3)cc(=O)oc2c1C(CC(=O)N1CCOCC1)c1ccc2c(c1)OCO2 (configuration not stated)	–	·	?	?	–	–
CC(C)(C)n1ncc2c(=O)n(Cc3c(F)cc(Cl)cc3F)cnc21	·	·	·	–	·	·
CCC1(O)CC2CN(CCc3c([nH]c4ccccc34)[C@@](C(=O)OC)(c3cc4c(cc3OC)N(C)C3[C@]45CCN4CC=C[C@@](CC)([C@@H](OC(C)=O)[C@]3(O)C(=O)OC)[C@H]45)C2)C1 (some centres not stated)	·	?	14µM	–	–	–
N#Cc1nonc1-c1ccccc1	·	·	·	–	·	·
O=C(NN=C1CCCC1)c1ccccc1O	–	·	·	–	–	–
c1ccc(-c2nn[nH]n2)c(Nc2cccc3c2CCCC3)c1	–	·	–	?	–	18µM
CCCC(=O)Nc1nc2nc(-c3ccccc3)cc(-c3ccccc3)n2n1	–	–	–	–	–	–
COc1cccc2sc(NC(=O)c3ccc4c(c3)OCCO4)nc12	–	?	·	·	–	–
O=C(NCc1cccnc1)c1ccc(NS(=O)(=O)c2ccccc2)cc1	–	·	·	–	3.5µM	–
O=C1N/C(=C\c2ccc(O)cc2)C(=O)c2ccccc21	32µM	?	–	?	–	–
COc1ccc(C2Nc3ccccc3C(=O)N2Cc2ccccc2)cc1Oc1ccc(NC(C)=O)cc1 (configuration not stated)	·	·	·	·	–	·
COc1cc(C2c3c([nH]c(=O)[nH]c3=O)Nc3ccc4ccccc4c32)cc(OC)c1OC (configuration not stated)	25µM	·	–	–	·	–
CCCNS(=O)(=O)c1ccc2nc(NC(=O)c3ccc(F)cc3)sc2c1	–	–	·	·	–	–
